Assay outcomes: PubChem BioAssay, National Center for Advancing Translational Sciences (NCATS)
A549 tox-1: Nrf2 qHTS screen for inhibitors: counterscreen for cytotoxicity; Potency, µM (doses to about 46 µM), hits mostly inhibitors; 0.16% of 390,000 active; A549 ARE-Fluc cells, CellTiter-Fluor viability, 18-24 h
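A549 ARE_Fluc cells in 5% FBS OPTI-MEM were exposed to compounds in concentration-response for 18-24 h at 37 deg C. Viability was read by CellTiter-Fluor fluorescence (Ex 405/Em 525) after 30 min, before the luciferase read.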
ELG1 repair inh: qHTS screen for small molecules that inhibit ELG1-dependent DNA repair in human embryonic kidney (HEK293T) cells expressing luciferase-tagged ELG1; HEK293T ELG1-luciferase reporter, luminescence, 16 h; DNA damage induced by 5-fluorouridine; AID 504467, 2011; 2.3% of 330,000 active; Potency, µM (doses to about 46.1 µM), hits mostly inhibitors; note: nearly all actives have a fitted effect of over 55% in size
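Quantitative HTS, concentration-response format. 2,000 cells/well co-treated with 5-fluorouridine and compound, 16 hr in 5% CO2 at 37 °C; ONE-Glo luminescence read after 30 min.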
IDH1 R132H inh: qHTS for Inhibitors of mutant isocitrate dehydrogenase 1 (IDH1): qHTS; Isocitrate dehydrogenase [NADP] cytoplasmic (Homo sapiens), O75874; IDH1-R132H enzyme, NADPH consumption, diaphorase/resazurin fluorescence; Potency, µM (doses to about 76.6 µM), usual class: inhibitors; 0.093% of 390,000 active; AID 602179, 2012; note: nearly all actives have a fitted effect of over 65% in size
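IDH1-R132H (0.5 ug/mL) preincubated 30 min with compound, then NADPH (0.016 mM) and alpha-KG (2 mM) added; 80 min at RT, pH 7.5. Remaining NADPH coupled via diaphorase/resazurin to fluorescence (540/590 nm); concentration-response curves normalized to no-enzyme control.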
Nrf2 ARE act: qHTS of Nrf2 Activators. AREc32 ARE-luciferase reporter (MCF7-derived line), luminescence, 24 h. Potency, µM (highest dose often 46.1 µM), usual class: activators. 0.31% of 410,000 active. AID 624171, 2012; note: nearly all actives have a fitted effect of over 65% in size
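ARE-driven firefly luciferase activity in AREc32 cells measured after a 24 hr compound exposure at 37 deg C, using Steady-Glo reagent and a 30 min room-temperature hold.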
Nrf2 block: Nrf2 qHTS screen for inhibitors | 2.1% of 360,000 active | A549 ARE-Fluc reporter, luciferase luminescence, 18-24 h | Potency, µM (series often up to 46 µM), usual class: inhibitors; note: nearly all actives have a fitted effect of over 60% in size
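A549 ARE_Fluc cells, 5000/well, 5% FBS OPTI-MEM; compounds in dose-response, 18-24 h at 37 °C/5% CO2; CellTiter-Fluor viability read (Ex 405/Em 525), then BugLite luciferase luminescence = Nrf2 activity.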
FLuc counter 3: Nrf2 qHTS screen for inhibitors: Purified Fluc Biochemical Counterscreen for Hit Validation | shares compounds with Nrf2 block | purified firefly luciferase, luminescence inhibition | Potency, µM (doses to about 57.5 µM), hits mostly inhibitors | 4% of 1,400 active | AID 720522, 2013; note: nearly all actives have a fitted effect of over 65% in size
Target sequence (P08659 whole entry, looked up): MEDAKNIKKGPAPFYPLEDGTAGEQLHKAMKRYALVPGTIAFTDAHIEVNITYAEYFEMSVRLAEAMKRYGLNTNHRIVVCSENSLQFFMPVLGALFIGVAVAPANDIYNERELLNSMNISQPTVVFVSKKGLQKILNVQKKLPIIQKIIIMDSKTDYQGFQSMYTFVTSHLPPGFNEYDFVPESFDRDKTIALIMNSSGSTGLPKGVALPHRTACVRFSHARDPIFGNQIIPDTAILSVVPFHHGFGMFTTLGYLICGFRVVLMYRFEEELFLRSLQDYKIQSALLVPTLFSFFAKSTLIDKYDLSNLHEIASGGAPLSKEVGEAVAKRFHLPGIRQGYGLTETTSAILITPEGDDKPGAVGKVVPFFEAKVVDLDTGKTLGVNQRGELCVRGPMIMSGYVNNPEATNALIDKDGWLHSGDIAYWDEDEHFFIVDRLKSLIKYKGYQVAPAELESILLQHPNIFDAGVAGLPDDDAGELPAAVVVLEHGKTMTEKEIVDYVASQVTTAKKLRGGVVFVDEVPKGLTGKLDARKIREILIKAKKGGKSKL
A549 tox-2: Nrf2 qHTS screen for inhibitors: A549 ARE-Fluc Cytotoxicity Counterscreen for Hit Validation; shares compounds with Nrf2 block; A549 ARE-Fluc cells, cytotoxicity counterscreen; Potency, µM (series often up to 46.1 µM), usual class: inhibitors; 2% of 1,400 active; AID 720523, 2013;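 note: cells exposed to compounds for 18 to 24 hours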
Nrf2 ARE inh: Nrf2 qHTS screen for inhibitors: Nrf2 A549 ARE-Fluc Confirmation Assay for Hit Validation | shares compounds with Nrf2 block | A549 ARE-firefly luciferase reporter, luminescence | Potency, µM (top dose mostly 46.1 µM), hits mostly inhibitors | 74% of 1,400 active | AID 720524, 2013; note: nearly all actives have a fitted effect of over 65% in size
Large screens that a line does not name were inactive (follow-up assays come after a bar, where shown). In the library only some 3.8% were active in any assay of this set; here they are far more common. Calls come from the whole dose curve; as a rule, active = well fitted curve in the direction sought with a large enough effect; inconclusive = small, poorly fitted or top-dose-only effect, or another doubt; inactive = no such curve, though single readings can be large; an effect the other way counts as inactive or inconclusive.

Cn1ccc2c(-c3ccc(C(=O)O)cc3)cc3c(c21)C1CCC3C1 (stereo not drawn)	none (no result: A549 tox-1, ELG1 repair inh, IDH1 R132H inh, Nrf2 block)
COc1ccc(CNc2ncnc3onc(C)c23)cc1	Nrf2 block 4.1µM (no result: ELG1 repair inh) | FLuc counter 3 inactive | A549 tox-2 inactive | Nrf2 ARE inh inconclusive
CCN(C(=O)C(C)OC(=O)c1nn(-c2ccccc2C(F)(F)F)cc1O)c1ccccc1 (stereo not drawn)	none
CCOc1ccc(CCNc2ncnc3onc(C)c23)cc1OCC	Nrf2 block 7.3µM (no result: ELG1 repair inh) | FLuc counter 3 inactive | A549 tox-2 inactive | Nrf2 ARE inh inconclusive
O=C(O)CCCCCn1c(O)c(C=C2N=c3ccccc3=N2)sc1=S	ELG1 repair inh inconclusive, Nrf2 ARE act inconclusive, Nrf2 block inconclusive
Cc1cc(C(=O)CN2C(=O)c3ccccc3S2(=O)=O)c(C)n1CC1CCCO1 (stereo not drawn)	ELG1 repair inh 5.2µM, Nrf2 block 0.92µM | FLuc counter 3 1.3µM | A549 tox-2 inactive | Nrf2 ARE inh 1.2µM
COCCn1c(CN2CCN(c3cccc(Cl)c3)CC2)nc2c1c(=O)n(C)c(=O)n2C	ELG1 repair inh 15µM, Nrf2 block 6.5µM | FLuc counter 3 inactive | A549 tox-2 inactive
COc1ccc(Cl)cc1NC(=O)C(C)N(C)Cc1ccc(C(F)(F)F)cc1 (stereo not drawn)	none
O=C(Nc1ncc(Cc2cccc(C(F)(F)F)c2)s1)c1ccc(-c2cccc([N+](=O)[O-])c2)o1	ELG1 repair inh 12µM, Nrf2 block 2.6µM | FLuc counter 3 inactive | A549 tox-2 inactive | Nrf2 ARE inh 5.2µM
COc1ccc2[nH]c(=O)c3c(c2c1)OC(C)(C)C=C3	ELG1 repair inh inconclusive, Nrf2 block 8.2µM | FLuc counter 3 inactive | A549 tox-2 inactive | Nrf2 ARE inh 11.6µM
CC1(C)CC2CC(C)(CN2C(=O)COC(=O)c2ccccc2C(F)(F)F)C1 (stereo not drawn)	Nrf2 block 3.7µM | FLuc counter 3 inactive | A549 tox-2 inactive | Nrf2 ARE inh inactive
Cc1cc(C)nc(Nc2n[nH]c(C)n2)n1	Nrf2 block 5.8µM | FLuc counter 3 inactive | A549 tox-2 inactive | Nrf2 ARE inh inactive
Cn1cccc/c1=N\c1cccc[n+]1C	ELG1 repair inh 18µM, Nrf2 block 2.9µM | FLuc counter 3 inactive | A549 tox-2 inactive | Nrf2 ARE inh 5.8µM
Cn1c(NC(=O)c2ccc(F)cc2)nc2ccccc21	ELG1 repair inh inconclusive, Nrf2 ARE act inconclusive, Nrf2 block inconclusive
O=C(c1cccs1)N1CCCc2cc(NS(=O)(=O)c3ccc(Br)cc3)ccc21	none (no result: ELG1 repair inh, Nrf2 block)
Cc1c(C(=O)O)oc2ccc(S(=O)(=O)N3CCC(C)CC3)cc12	none (no result: Nrf2 block)
CCc1ccc(S(=O)(=O)N(C(=O)c2ccncc2)c2ccc3oc(C)c(C(=O)OC)c3c2)cc1	Nrf2 block 6.51µM (no result: ELG1 repair inh) | FLuc counter 3 inactive | A549 tox-2 inactive | Nrf2 ARE inh 10.3µM
CCOC(=O)c1noc2ncnc(Nc3cc(Cl)c(OC)cc3OC)c12	none (no result: ELG1 repair inh)
O=C(CSc1nnc(-c2cccnc2)s1)Nc1ccnc2ccccc12	ELG1 repair inh 12µM, Nrf2 block 4.1µM | FLuc counter 3 inactive | A549 tox-2 inactive | Nrf2 ARE inh 5.2µM
CCOC(=O)c1c(C)oc2nc(C)nc(NCCCN3CCN(c4cc(C)ccc4C)CC3)c12	Nrf2 block inconclusive (no result: ELG1 repair inh)
CCN(CC)C(=O)c1csc(Nc2ccc(C)cc2)n1	none
CCc1cccc(NC(=O)C2CCN(C(=O)c3cnn(-c4ccccc4)c3-n3cccc3)CC2)c1	A549 tox-1 inconclusive, Nrf2 block inconclusive (no result: ELG1 repair inh)
COc1ccc(S(=O)(=O)Nc2ccc(Cc3ccncc3)cc2)cc1OC	Nrf2 block 6.51µM | FLuc counter 3 inactive | A549 tox-2 inactive | Nrf2 ARE inh inconclusive
CCC(=O)NC(c1ccc(OC)c(OC)c1)c1cc(Cl)c2cccnc2c1O (stereo not drawn)	A549 tox-1 inconclusive, ELG1 repair inh inconclusive, Nrf2 block 5.8µM | FLuc counter 3 inactive | A549 tox-2 inactive | Nrf2 ARE inh 6.5µM
COc1ccc(Nc2nc(-c3cccs3)nc3ccccc23)cc1S(=O)(=O)N1CCOCC1	A549 tox-1 inconclusive, Nrf2 block 9.2µM (no result: ELG1 repair inh) | FLuc counter 3 inactive | A549 tox-2 inconclusive | Nrf2 ARE inh inconclusive
O=C(Nc1cccn(Cc2c(Cl)cccc2Cl)c1=O)c1ccccc1Cl	Nrf2 block 1.5µM | FLuc counter 3 inactive | A549 tox-2 inactive | Nrf2 ARE inh 9.2µM
COc1ccc(S(=O)(=O)N(C(=O)c2ccncc2)c2ccc3oc(C)c(C(C)=O)c3c2)cc1	Nrf2 block 5.8µM (no result: ELG1 repair inh) | FLuc counter 3 inactive | A549 tox-2 inactive | Nrf2 ARE inh inconclusive
Cc1cc2[nH]c3c(c[n+](C)c4ccccc34)c2cc1C	A549 tox-1 inconclusive, Nrf2 block 5.8µM | FLuc counter 3 inactive | A549 tox-2 inactive | Nrf2 ARE inh 7.31µM
COc1ccc(OC)c(/C=N/NC(=O)c2cc3c(OC)cccc3[nH]2)c1	A549 tox-1 inconclusive
COc1cc(CN2C[C@@H](CO)O[C@@H](n3cnc4c(NC5CCCC5)ncnc43)C2)cc(OC)c1OC	none (no result: A549 tox-1, ELG1 repair inh, IDH1 R132H inh, Nrf2 block)
Cc1ccc(CCNc2ncnc3onc(C)c23)cc1	Nrf2 block 9.2µM (no result: ELG1 repair inh) | FLuc counter 3 inconclusive | A549 tox-2 inactive | Nrf2 ARE inh 5.8µM
CC(=O)CSc1nc2ccccc2s1	ELG1 repair inh inconclusive, Nrf2 block inconclusive
COC(=O)c1ccc2nc(-c3cccc(Cl)c3)c(Cc3cccc(F)c3)n2c1	none (no result: A549 tox-1, ELG1 repair inh, IDH1 R132H inh, Nrf2 block)
COc1ncccc1C(=O)N1CCCC(N2CCN(c3cccc(Cl)c3)CC2)C1 (stereo not drawn)	Nrf2 block 8.2µM | FLuc counter 3 inactive | A549 tox-2 inactive | Nrf2 ARE inh inconclusive
O=C(Nc1cc(S(=O)(=O)N2CCOCC2)ccc1O)c1ccc(NS(=O)(=O)c2ccc(Cl)s2)cc1	none
O=C(N/N=C/c1sc(N2CCOCC2)nc1-c1ccccc1)c1ccccc1Cl	none
C(=C\c1ccc(/C=C/c2ccccc2)nn1)/c1ccccc1	none (no result: A549 tox-1, IDH1 R132H inh, Nrf2 ARE act, Nrf2 block)
